SMILES strings stand for the structures. Out of some 39,000 compounds screened, about 3,300 (8.5%) were called active. The entries come from a sample that favours actives as a whole.

The assay deals with HepG2. The experiment in a line: cytotoxicity call (relative viability < 0.9). The conditions noted are these: 10 µM.
As to `C/C=C/c1ccc2c(c1)O[C@H](CN(C)S(=O)(=O)c1ccc(F)cc1)[C@H](C)CN([C@H](C)CO)S2(=O)=O`, the cytotoxicity call was “inactive”. `Cc1cc(C2CCCCC2)n(O)c(=O)c1.NCCO`: the cytotoxicity call is “active”. To `Cc1noc(C)c1NC(=O)N(C)C[C@H]1OCCCC[C@H](C)Oc2ccc(NC(=O)NC3CCCCC3)cc2C(=O)N([C@@H](C)CO)C[C@@H]1C` belongs “inactive”; to `COc1ccc(CN(C)C[C@H]2OCCCC[C@H](C)Oc3ccc(NS(=O)(=O)c4ccc(OC)cc4)cc3C(=O)N([C@H](C)CO)C[C@@H]2C)cc1`, “inactive”. Under `COc1ccc(CN(C)C[C@@H]2OCCCC[C@H](C)Oc3ccc(NC(=O)Nc4ccc(F)cc4)cc3C(=O)N([C@H](C)CO)C[C@H]2C)cc1` stands “inactive”; under `C[C@@H]1CN([C@H](C)CO)C(=O)c2cc(NC(=O)Nc3cccc4ccccc34)ccc2O[C@@H](C)CCCCO[C@@H]1CN(C)C(=O)NC1CCCCC1`, “inactive”. Regarding `C[C@@H]1CN([C@H](C)CO)C(=O)c2cc(NC(=O)Nc3cccc4ccccc34)ccc2O[C@H]1CN(C)C(=O)Nc1ccc2c(c1)OCO2`, the cytotoxicity call is “inactive”. For `COc1ccc(NC(=O)N[C@@H]2CC[C@H](CCNC(=O)CN3CCOCC3)O[C@@H]2CO)cc1`, the cytotoxicity call was “inactive”. Under `C[C@@H]1CN([C@@H](C)CO)C(=O)c2cc(NC(=O)C3CCCCC3)ccc2O[C@H]1CN(C)C(=O)Nc1cccc2ccccc12` stands “inactive”. In the case of `C[C@H](CO)N1C[C@H](C)[C@H](CN(C)S(=O)(=O)c2cn(C)cn2)Oc2c(NS(=O)(=O)c3cn(C)cn3)cccc2C1=O`, the cytotoxicity call is “inactive”. For the compound `C[C@@H]1CCCCO[C@H](CN(C)S(=O)(=O)c2ccccc2)[C@H](C)CN([C@@H](C)CO)C(=O)c2cc(NC(=O)NC3CCCCC3)ccc2O1`, the cytotoxicity call was “inactive”.

Take `Cc1ccc(-c2cnc3c(c2)C(=O)N([C@@H](C)CO)C[C@H](C)[C@H](CN(C)C(=O)Cc2ccncc2)O3)cc1`: the cytotoxicity call was “inactive”. Under `C[C@H](CO)N1C[C@H](C)[C@H](CN(C)C(=O)Nc2cccc(F)c2)OCc2ccccc2-c2ccccc2C1=O` stands “inactive”. To `Cc1ccc(S(=O)(=O)N(C)C[C@H]2Oc3ccc(NC(=O)C4CC4)cc3CC(=O)N([C@@H](C)CO)C[C@@H]2C)cc1` belongs “inactive”. Under `COc1ccc(S(=O)(=O)Nc2ccc3c(c2)C(=O)N([C@@H](C)CO)C[C@H](C)[C@H](CN(C)C(=O)Nc2cccc4ccccc24)OCCCC[C@@H](C)O3)cc1` stands “inactive”; under `CCOC(=O)N(C)C[C@H]1OCc2cnnn2CCCC(=O)N([C@@H](C)CO)C[C@H]1C`, “inactive”; under `O=C1N[C@H](Cc2c[nH]c3ccccc23)COC(=O)[C@@H](Cc2ccc(F)cc2)CCC=CC[C@@H]1CC(=O)N(CCO)Cc1ccccc1`, “inactive”.

`CN1CCN(C(=O)C[C@@H]2C=C[C@H](NC(=O)Cc3ccccn3)[C@@H](CO)O2)CC1`: the cytotoxicity call was “inactive”.

As to `COc1ccc2c3c([nH]c2c1)[C@@H](CO)N(CC1CCCCC1)C[C@]13CN(C1)C(=O)Nc1cccc(c1)F`, the cytotoxicity call was “inactive”.

Consider `O=C(C1=C[C@@H](c2coc3ccccc3c2=O)C[C@@H](OCCCCO)O1)N1CCN(Cc2ccc3c(c2)OCO3)CC1`, for which the cytotoxicity call is “inactive”.

Take `C[C@@H]1CN([C@H](C)CO)C(=O)c2cccc(NC(=O)c3cnccn3)c2O[C@@H]1CN(C)Cc1ccc(C(=O)O)cc1`: the cytotoxicity call was “inactive”.

`Cc1nc(-c2cccc(F)c2)cs1`: the cytotoxicity call was “inactive”.

Consider `CCCN(C)C[C@H]1OCCCC[C@@H](C)Oc2ccc(NC(=O)Nc3ccc(C(F)(F)F)cc3)cc2C(=O)N([C@@H](C)CO)C[C@H]1C`, for which the cytotoxicity call was “active”.

Turning to `COc1ccc(NC(=O)Nc2ccc3c(c2)C(=O)N([C@@H](C)CO)C[C@H](C)[C@H](CN(C)Cc2ccc4c(c2)OCO4)OCCCC[C@H](C)O3)cc1`, the cytotoxicity call is “inactive”.

Take `C[C@@H]1CN([C@H](C)CO)C(=O)c2c(c3ccccc3n2C)-c2ccccc2CO[C@H]1CN(C)C(=O)Nc1cccc(F)c1`: the cytotoxicity call is “inactive”. To `CC(C)NC(=O)Nc1ccc2c(c1)C(=O)N([C@@H](C)CO)C[C@@H](C)[C@@H](CN(C)Cc1ccc(Oc3ccccc3)cc1)O2` belongs “inactive”; to `C[C@@H]1CN([C@@H](C)CO)C(=O)c2cc(NC(=O)Nc3ccc(C(F)(F)F)cc3)ccc2O[C@@H](C)CCCCO[C@@H]1CN(C)Cc1ccccc1`, “active”. As to `COc1ccc(S(=O)(=O)Nc2cccc3c2O[C@H](CN(C)Cc2ccc(Oc4ccccc4)cc2)[C@H](C)CN([C@H](C)CO)C3=O)cc1`, the cytotoxicity call is “inactive”.

Turning to `O=c1nc2[nH][nH]cc-2c(=O)[nH]1`, the cytotoxicity call was “inactive”. In the case of `C[C@H](CO)N1C[C@H](C)[C@@H](CN(C)C(=O)Nc2ccc(F)cc2)OCc2ccccc2-c2c(n(C)c3ccccc23)C1=O`, the cytotoxicity call was “inactive”.

With `C[C@H](CO)N1C[C@H](C)[C@@H](CN(C)C(=O)Nc2cccc3ccccc23)OCCCC[C@H](C)Oc2ccc(NC(=O)c3ccncc3)cc2C1=O`, the cytotoxicity call was “inactive”. To `C[C@@H]1CCCCO[C@@H](CN(C)Cc2ccc(C(F)(F)F)cc2)[C@@H](C)CN([C@H](C)CO)C(=O)c2cc(NS(=O)(=O)c3ccc(Cl)cc3)ccc2O1` belongs “active”; to `Cc1noc(C)c1S(=O)(=O)Nc1ccc2c(c1)C(=O)N([C@@H](C)CO)C[C@@H](C)[C@H](CN(C)C(=O)Nc1ccc(C(F)(F)F)cc1)OCCCC[C@@H](C)O2`, “inactive”; to `CN(C)CCCCNC(=O)[C@@H]1C[C@@H]2C(=O)N[C@@H](CCCCN(C)C)C(=O)N2[C@@H]1c1cccc(OCCO)c1`, “inactive”.

`COc1ccc(CN(C)C[C@@H]2Oc3c(NS(=O)(=O)c4cn(C)cn4)cccc3C(=O)N([C@H](C)CO)C[C@H]2C)cc1`: the cytotoxicity call is “inactive”.

As to `Cc1noc(C)c1S(=O)(=O)Nc1ccc2c(c1)C(=O)N([C@H](C)CO)C[C@H](C)[C@H](CN(C)S(=O)(=O)c1ccccc1)O2`, the cytotoxicity call is “inactive”.

For the compound `CC(=O)OC1CCC2(C)C(CCC3C2CC(=O)C2(C)C3CC3OC4(CCC(C)CO4)C(C)C32)C1` (centres undefined), the cytotoxicity call was “inactive”. Turning to `C[C@@H]1CN([C@H](C)CO)C(=O)c2cc(NC(=O)Nc3ccccc3)ccc2O[C@@H](C)CCCCO[C@@H]1CN(C)Cc1ccc(Cl)c(Cl)c1`, the cytotoxicity call is “active”.

On to `COc1ccc(CN(C)C[C@@H]2Oc3ccc(NS(C)(=O)=O)cc3CC(=O)N([C@H](C)CO)C[C@@H]2C)cc1`, for which the cytotoxicity call is “inactive”. For the compound `C[C@@H]1CCCCO[C@H](CN(C)C(=O)C2CCCCC2)[C@H](C)CN([C@H](C)CO)C(=O)c2cc(NC(=O)NC3CCCCC3)ccc2O1`, the cytotoxicity call is “inactive”. Under `COc1cccc(OC)c1C(=O)NN` stands “inactive”; under `C[C@H]1CN([C@@H](C)CO)C(=O)c2cccc(NC(=O)Nc3ccccc3)c2O[C@H]1CN(C)Cc1ccc(C(=O)Nc2ccccc2N)cc1`, “active”. `CC(C)NC(=O)Nc1ccc2c(c1)CC(=O)N([C@@H](C)CO)C[C@H](C)[C@@H](CN(C)Cc1ccc3c(c1)OCO3)O2`: the cytotoxicity call is “inactive”. Regarding `C[C@@H]1CCCCO[C@H](CN(C)Cc2ccc(C(F)(F)F)cc2)[C@@H](C)CN([C@H](C)CO)C(=O)c2cc(NC(=O)NC3CCCCC3)ccc2O1`, the cytotoxicity call was “active”.

As to `CNCCC(Oc1ccc(C(F)(F)F)cc1)c1ccccc1.Cl` (centres undefined), the cytotoxicity call was “active”. With `C[C@H](CO)N1C[C@H](C)[C@H](CN(C)C(=O)Nc2ccc3c(c2)OCO3)Oc2ccc(NC(=O)Nc3cccc4ccccc34)cc2C1=O`, the cytotoxicity call was “inactive”. `C[C@@H]1CN([C@@H](C)CO)C(=O)Cc2cc(NS(=O)(=O)c3cccs3)ccc2O[C@H]1CN(C)S(=O)(=O)c1ccc(F)cc1`: the cytotoxicity call was “inactive”. Regarding `C[C@H]1CN([C@@H](C)CO)C(=O)Cc2cc(NC(=O)Nc3ccc(C(F)(F)F)cc3)ccc2O[C@@H]1CN(C)CC1CCCCC1`, the cytotoxicity call is “inactive”.

`CCSC(=S)N[C@H]1CCS(=O)(=O)C1`: the cytotoxicity call was “inactive”. For the compound `COc1cccc(NC(=O)N(C)C[C@@H]2Oc3cc(C#CC4(O)CCCC4)ccc3S(=O)(=O)N([C@H](C)CO)C[C@@H]2C)c1`, the cytotoxicity call is “inactive”. On to `O=C(NC1CC1)[C@@H]1c2ccccc2C(=O)N(Cc2cc(C(F)(F)F)cc(C(F)(F)F)c2)[C@H]1c1ccc(CO)cc1`, for which the cytotoxicity call was “inactive”. Under `C[C@@H]1CCCCO[C@H](CN(C)C(=O)Nc2ccccc2)[C@@H](C)CN([C@@H](C)CO)C(=O)c2cc(NC(=O)c3ccccc3)ccc2O1` stands “inactive”. Under `COc1ccc(CN(C)C[C@@H]2Oc3c(NC(=O)c4ccc(-c5nccs5)cc4)cccc3C(=O)N([C@@H](C)CO)C[C@H]2C)cc1` stands “active”; under `C[C@@H]1CCCCO[C@H](CN(C)Cc2ccc3c(c2)OCO3)[C@H](C)CN([C@@H](C)CO)C(=O)c2cc(NC(=O)Nc3ccc(C(F)(F)F)cc3)ccc2O1`, “active”. Regarding `COCCc1ccc(OCC(O)CNC(C)C)cc1.O=C(O)C(O)C(O)C(=O)O` (centres undefined), the cytotoxicity call is “inactive”. To `O=C(C[C@@H]1C[C@H]2c3cc(NC(=O)Nc4ccc(C(F)(F)F)cc4)ccc3O[C@H]2[C@@H](CO)O1)NC1CCCCC1` belongs “inactive”; to `COc1ccc(CN(C)C[C@@H]2OCCCC[C@H](C)Oc3ccc(NC(=O)Nc4ccc(OC)cc4)cc3C(=O)N([C@@H](C)CO)C[C@H]2C)cc1`, “active”.

Turning to `C[C@@H]1CCCCO[C@H](CN(C)C(=O)Nc2ccccc2)[C@H](C)CN([C@H](C)CO)C(=O)c2cc(NC(=O)CCC(F)(F)F)ccc2O1`, the cytotoxicity call is “inactive”. To `O=C(C[C@H]1CC[C@H]2[C@@H](COC[C@@H](O)CN2Cc2cc(F)ccc2F)O1)N[C@H]1CCN(Cc2ccccc2)C1` belongs “active”; to `O=C(C[C@H]1CC[C@@H]2[C@H](COC[C@@H](O)CN2S(=O)(=O)c2ccccc2)O1)NCCN1CCCCC1`, “inactive”; to `C[C@H](CO)N1C[C@H](C)[C@@H](CN(C)C(=O)Nc2ccc(C(F)(F)F)cc2)OCCCC[C@H](C)Oc2ccc(NS(C)(=O)=O)cc2C1=O`, “inactive”. `Cc1ccc(S[C@H](C)C(=O)c2ccc(C)c(Cl)c2)cc1`: the cytotoxicity call was “inactive”.

The values above are taken from the antibiotic and cytotoxicity screens of Wong et al. (2023).
